# Screening data as filed in PubChem.
# An excerpt weighted towards active compounds, which were near 1.7% of everything screened.
# GLP-1R agonist = activates the human GLP-1 receptor | P43220 | HEK293 GLP-1R CRE-luciferase, luminescence, 4-6 h; cells express a hypersensitive GLP-1R form | Potency, µM (top dose mostly 45.6 µM), for the others: at the top dose activation, hits mostly activators | 380,000 tested, 0.007% active | AID 624172; also: % of control where 0% means no effect
# Target sequence (P43220 whole entry, looked up): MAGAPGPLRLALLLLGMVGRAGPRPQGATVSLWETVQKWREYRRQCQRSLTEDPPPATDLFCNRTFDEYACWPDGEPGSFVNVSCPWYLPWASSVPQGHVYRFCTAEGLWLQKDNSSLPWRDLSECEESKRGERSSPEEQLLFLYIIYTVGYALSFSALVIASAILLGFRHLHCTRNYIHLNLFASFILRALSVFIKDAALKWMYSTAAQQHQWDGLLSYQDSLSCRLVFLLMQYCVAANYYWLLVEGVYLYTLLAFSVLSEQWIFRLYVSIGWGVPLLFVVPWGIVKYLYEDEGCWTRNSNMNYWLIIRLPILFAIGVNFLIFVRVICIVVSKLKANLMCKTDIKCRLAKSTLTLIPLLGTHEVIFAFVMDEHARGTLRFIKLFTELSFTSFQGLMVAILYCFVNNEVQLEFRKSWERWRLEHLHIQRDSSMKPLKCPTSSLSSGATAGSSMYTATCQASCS
# GLP-1R inv ag = GLP-1 receptor (human) inverse agonism. P43220. HEK293 GLP-1R CRE-luciferase, luminescence, 24 h; GLP-1R form is constitutively active. Potency, µM (titrated, usually from 38.3 µM), for inactives: top-dose activity change, negative = inhibition, most hits filed as inhibitors. 410,000 tested, 1.6% active. AID 624417; also: % is scaled to controls: 0 for no effect and ±100 for the full control effect; nearly all actives have a fitted effect of over 55% in size
#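 Using stably transfected HEK293 (constitutively active GLP-1R, cAMP-luciferase reporter), compounds were incubated 24 hr and luciferase measured by luminescence.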
# HEK293 tox = cytotoxic in the GLP-1 receptor inverse agonist counter-screen | 410,000 tested, 0.13% active | AID 624418 | Potency, µM (series often up to 38.3 µM), for the others: at the top dose activity change, negative = inhibition, hits mostly inhibitors | HEK293 cAMP-luciferase reporter cells, luminescence, 24 h;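 also: loss of luciferase light is scored as toxicity; % is scaled to controls: 0 for no effect and ±100 for the full control effect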
#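 Here, cytotoxicity is scored as loss of luminescence. The MLSMR collection was tested on cells seeded in medium containing 10% Nu serum, with a 24 hr compound exposure preceded by 12 hours of culture.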
# An asterisk follows results filed as active; ? = inconclusive; · = not tested or not shown. Calls follow the shape of the dose curve; as a rule, active = well fitted curve in the direction sought with a large enough effect; inconclusive = small, poorly fitted or top-dose-only effect, or another doubt; inactive = no such curve, though single readings can be large; an effect the other way counts as inactive or inconclusive. Potency is read from the fitted curve at half-maximal effect.
SMILES,GLP-1R agonist,GLP-1R inv ag,HEK293 tox
Cc1ccc(S(=O)(=O)N2CCOCC2)cc1NC(=O)CN1CCN(C)CC1,0.4%,36.1%,-0.2%
Cc1cc(C)n(-c2nc3ccccc3nc2Nc2cccc(C(=O)NCCc3ccccc3)c2)n1,·,9.9%,8.5%
COc1ccc2nc(C)cc(Nc3ccc(N4CCOCC4)cc3)c2c1,-1.4%,?,?
CCOC(=O)[C@]12CCC=C1N(Cc1cccc3ccccc13)C(=O)[C@H](CC(=O)NCCCN1CCCC1=O)C2,4.3%,-2.3%,-1.6%
COc1ccc2nc(N(Cc3cccnc3)C(=O)C3CCCCC3)sc2c1,·,?,-2.8%
Cc1[nH]c2ccccc2c1C(C[N+](=O)[O-])c1cccs1 (stereo not given),2.9%,?,-1.6%
CN1CCN(c2ccc(CNC(=O)C3(C)Cc4c(-c5ccc(C(N)=O)cc5)ccnc4O3)cc2)CC1 (stereo not given),12.2%,34.8%,1.5%
C/C(=N\NC(=O)c1nnn(-c2nonc2N)c1CN(C)c1ccccc1)c1cccc(O)c1,0.8%,?,-13.1%
COc1ccc(CN2CCC(N(CCc3ccccc3)Cc3ccccc3)CC2)c(OC)c1,3.9%,3.16µM*,?
COc1cccc(CN(C)C(=O)c2ccccc2Sc2ccccc2C#N)c1OC,12.3%,8.91µM*,-11.3%
Nc1nc(N)c(N=Nc2ccccc2)c(=O)[nH]1,8.8%,42.8%,-35.0%
CCOC(=O)c1nnn(-c2nonc2N)c1COc1cc(C)c(Cl)c(C)c1,0.3%,8.91µM*,-10.5%
COc1ccccc1Nc1c2c(nc3ccccc13)CCC2,5.3%,?,?
CCN(c1ccccc1)S(=O)(=O)c1ccc(NC(=O)c2nc(SC)ncc2Cl)cc1,·,?,-9.5%
Cc1ccc(C(=O)Nc2ccccc2Sc2ccccc2)cc1,6.4%,9.1%,4.3%
CCc1nc2ccc(C(=O)Nc3ccc(Cl)c(Cl)c3)cn2c1N(C)Cc1ccc(OC)cc1,5.8%,?,4.1%
COc1cc(/C=N/NC(=O)CC2(C)OCCCO2)ccc1OCc1ccc(Cl)cc1Cl,16.2%,?,-3.4%
Cc1cc(Nc2cccc(C(F)(F)F)c2)nc2ccc(NC(=O)c3cncc(Br)c3)cc12,·,?,-29.4%
CN(C)CCCN(C(=O)c1ccc2ccccc2c1)c1nc2cc3c(cc2s1)OCO3,-0.7%,?,?
O=C(Nc1ccc(Nc2ccncc2)cc1)c1ccc([N+](=O)[O-])cc1,-0.8%,10µM*,?
COc1ccc(CN(C(=O)c2cnccn2)C(C(=O)Nc2ccc(F)cc2)c2ccccc2)cc1 (stereo not given),-0.3%,5.62µM*,-16.7%
CCCc1cc(C(=O)Nc2ccc(C(=O)c3ccc(C)cc3)cc2)n(C)n1,-3.1%,5.62µM*,-8.4%
O=C(C1CN(C(=O)c2cc3cc(Cl)ccc3o2)c2ccccc2O1)N1CCCCC1 (stereo not given),-24.6%,11.2µM*,-30.8%
O=C(NC1CC1)C1CCN(c2nc3ccccc3s2)CC1,-2.1%,-9.3%,2.3%
CN(Cc1cc(Cl)cc(Cl)c1)CC(C(=O)c1ccccc1)c1ccccc1 (stereo not given),-8.7%,?,?
SMILES,GLP-1R agonist,GLP-1R inv ag,HEK293 tox
O=C(c1ccc(CS(=O)Cc2ccc(Cl)cc2)o1)N1CCN(c2ccccc2F)CC1 (stereo not given),-3.3%,?,-11.6%
COC(=O)N/N=C/c1cn(Cc2ccc(F)cc2)c2ccccc12,12.6%,7.94µM*,-4.7%
Cc1[nH]c2ccc(F)cc2c1CCN(Cc1cccnc1)C(=S)Nc1cccc(F)c1,12.8%,10µM*,-10.9%
CCOC(=O)c1cnc(-n2nc(C)cc2C)nc1NCCO,-4.3%,-2.6%,-3.3%
Cc1ccc(CSc2cn(CC(=O)N3CCCC3)c3ccccc23)cc1,·,?,0.7%
Cc1ccc(C)c(C(C)NC(=O)C2CCCC2)c1 (stereo not given),-6.2%,-18.5%,5.7%
CN(C)CCN(C(=O)c1cccc2ccccc12)c1nc2cc3c(cc2s1)OCO3,5.3%,10µM*,-5.6%
CSCCC(NC(=O)c1ccccc1)C(=O)N1CC=C(c2ccccc2)CC1 (stereo not given),-3.3%,10µM*,-21.5%
COc1cccc(NC(=O)Cn2c(=O)n(-c3ccccc3)c(=O)c3c2c2cc(OC)ccc2n3C)c1,-0.4%,-3.8%,4.7%
COc1ccc(N(CC(=O)N2CCN(c3ccc(Cl)cc3)CC2)S(=O)(=O)c2c(C)n[nH]c2C)cc1,13.4%,11.2µM*,-10.5%
CCN1C(=O)c2ccccc2Sc2ccc(NC(=O)Nc3ccc(C(C)=O)cc3)cc21,·,?,1.5%
CCC(=O)N(CCC1(C(C)C)CCOC(C)(C)C1)C(C)c1cccs1 (stereo not given),-8.4%,?,2.1%
CSCCC(NC(=O)[C@H](Cc1c[nH]c2ccccc12)NC(=O)CNC(=O)[C@H](CCSC)NC(=O)[C@H](Cc1ccc(OS(=O)(=O)O)cc1)NC(=O)[C@@H](N)CC(=O)O)C(=O)N[C@@H](CC(=O)O)C(=O)N[C@@H](Cc1ccccc1)C(N)=O (stereo not given in full),29.9%,·,·
Cc1c(Cl)c([N+](=O)[O-])nn1CC(=O)N1CCN(C23CC4CC(CC(C4)C2)C3)CC1,2.6%,?,-3.5%
CCOC(=O)c1[nH]c2ccc(C)cc2c1NC(=O)CN1CCCCC1,3.9%,?,-12.4%
CC(C)Oc1ccc(C(=O)NC2CCCCC2)cc1,-4.6%,-2.4%,5.3%
COc1ccc(CCN(C(=O)C(F)(F)F)C(C(=O)NC2CCCCC2)c2cccs2)cc1 (stereo not given),4.6%,6.31µM*,-3.6%
CC(C)c1ccc(S(=O)(=O)c2cn(CC(=O)Nc3ccc(F)cc3)c3ccccc3c2=O)cc1,-2.0%,9.9%,3.1%
Cc1ccc(-c2cc(=O)c3cc(C)ccc3[nH]2)cc1,-9.8%,3.16µM*,-38.1%
COCCCNC(=O)c1ccc(-n2c(-c3ccccc3)cc3c2CCC(C)C3)cc1 (stereo not given),·,10µM*,-22.0%
COc1ccc(Nc2ncnc3c2c(-c2ccccc2)cn3-c2ccc(C)c(Cl)c2)cc1OC,·,12.9%,-4.8%
COC(=O)c1[nH]c2cc(C)ccc2c1NC(=O)CN1CCCc2ccccc21,-50.6%,-18.5%,-12.8%
CN1C(C(=O)Nc2ccc(OC(F)(F)F)cc2)=CC(c2ccc3c(c2)OCO3)=NS1(=O)=O,7.7%,-23.9%,-7.1%
O=c1cnc2ccccc2n1Cc1ccc(Br)cc1,24.9%,?,?
COc1ccccc1N(Cc1ccccc1)S(=O)(=O)c1cccc(C(=O)Nc2cc(C)ccn2)c1,-0.4%,4.47µM*,8.9%
O=S(=O)(O)OCC1OC(COS(=O)(=O)O)(C2(OS(=O)(=O)O)OC(CO)C(OS(=O)(=O)O)C(OS(=O)(=O)O)C2OS(=O)(=O)O)C(OS(=O)(=O)O)C1OS(=O)(=O)O (stereo not given),14.8%,·,·
Cc1ccc(CN(C(=O)COc2ccc(Cl)cc2Cl)C2CCS(=O)(=O)C2)o1 (stereo not given),·,-23.9%,-10.3%
CCN1CCN(c2cc(C)c3cc(NC(=O)c4ccc5c(c4)OCO5)ccc3n2)CC1,-0.8%,10.0%,?
COC(=O)C=CC(=NNc1ccccc1)c1ccccc1,?,7.94µM*,-8.3%
CCCCN1C(=O)C(O)(CC(=O)c2ccc(C)cc2C)c2cc(Br)ccc21 (stereo not given),·,10µM*,-16.9%
